CYP2C9 act: human CYP2C9 activators, primary screen, biochemical, luminescence. Cytochrome P450 2C9 (Homo sapiens), P11712. recombinant CYP2C9, luciferin-H conversion; hits give high values; factor 1 = untreated enzyme, 0 = blocked. activation factor at 5 µM. 96,000 compounds, 1.4% hits. AID 1024, 2008;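 active means activation factor of 2 or more for CYP2C9 at a 5 µM dose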;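 further: 0 = sulfaphenazole-blocked wells and 1 = vehicle-only wells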
Measles CPE: compounds protecting cells from measles virus cytopathic effect, primary screen, measles RdRp inhibitor project, single point, MLSMR library, absorbance; 140,000 compounds, 1.5% hits; protection (pct of control), % at 4 µM; AID 841, 2007; Measles virus-infected cells, CPE protection; in the data active means protection mostly above about 24%, no sharp cut-off; inactive means mostly below about 26%
CYP2C19 inhib: blockers of cytochrome P450 2C19 activity – biochemical, luminescence, ADME assay, primary screen. P33261. 96,000 compounds, 21% hits. inhibition, % at 5 µM. AID 778, 2007. CYP2C19 Supersomes, luciferin-H EGE luminescence, 30 min;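 active means CYP2C19 inhibition above a set limit at 5 µM in the primary screen, cut at about 50% in these data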;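 further: plate controls were negative control wells for no effect and 2.5 mM tranylcypromine positive control for full effect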
CYP2C19 act: human CYP2C19 activators, primary screen, biochemical, luminescence; Cytochrome P450 2C19 (Homo sapiens), P33261; recombinant CYP2C19, luciferin-H EGE luminescence; hits give high values; 0 = fully inhibited enzyme, 1 = untreated enzyme; activation factor at 5 µM; 96,000 tested, under 10 active; AID 1025, 2008;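 active means activation factor of at least 2 at 5 µM in the primary screen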;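 further: 0 = wells with 2.5 mM tranylcypromine and 1 = vehicle-only wells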
CYP2C9 inh: blockers of cytochrome P450 2C9 activity – biochemical, luminescence, ADME assay, primary screen; P11712; CYP2C9 Supersomes, luciferin-H conversion; inhibition, % at 5 µM; 96,000 compounds, 20% hits; AID 777, 2007;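 active means blocking of liver enzyme CYP2C9 beyond about 50% at 5 µM, limit read from the data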
Starred values were filed as active, the others as inactive; / = not tested or not shown. Shown are actives, neighbours in structure and some others; about 22% of the full set was active somewhere.

SMILES	CYP2C9 act	Measles CPE	CYP2C19 inhib	CYP2C19 act	CYP2C9 inh
Cc1ccnn2c(-c3ccccc3)c3c(=O)n(C)c(=O)n(C)c3c12	0.9	10	-23	1.2	15
Cn1cc(CNC(=O)c2sc3cccc(Cl)c3c2Cl)cn1	/	10	/	/	/
CC(C)NS(=O)(=O)c1ccc(OCC(=O)NCCC2=CCCCC2)cc1	0.8	9	56*	0.4	21
O=C(NC(=S)Nc1ccc(S(=O)(=O)Nc2nccs2)cc1)c1ccc(F)cc1	/	8	/	/	/
O=C(CSc1nc2ccccc2o1)c1cc2ccccc2oc1=O	/	3	/	/	/
COC(=O)c1nn(-c2ccc(OC)cc2)c(=O)cc1Oc1cccc(Cl)c1	1	7	12	0.9	0
c1ccc(Cn2ccc(-c3cnc(-c4ccccc4)s3)n2)cc1	0.3	5	94*	0.1	74*
O=S(=O)(NC1CCCC1)c1cccc(S(=O)(=O)N2CCC(n3nnc4ccccc43)CC2)c1	0.3	4	75*	0.3	72*
CCOC(=O)c1oc2ccc3c(c2c1C)C(=O)CC1(CCN(C(=O)OCC)CC1)O3	0.5	19	52*	0.5	51*
Fc1ccc(-c2[nH]ncc2-c2nnnn2-c2ccccc2)c(F)c1	0.5	5	91*	0.1	51*
Cc1ccc(-c2cn(S(=O)(=O)c3cccc4nsnc34)nc2N)cc1	0.3	13	89*	0.1	69*
Cn1c(=O)cc(OCC(=O)NCc2ccccn2)c2ccccc21	1.5	20	8	0.9	-54
COc1ccc(-c2cn(/N=C/c3ccc(Cl)cc3Cl)c(N)n2)cc1	0.3	20	74*	0.3	72*
c1ccc(Nc2nc3ccccc3o2)cc1	0.8	31	45	0.6	17
O=C(CSc1nnnn1-c1ccc(O)cc1)Nc1ccc(N2CCOCC2)c(Cl)c1	1.7	22	-11	1.1	-74
O=[N+]([O-])c1cc(Cl)cc(/C=N\Nc2ccccn2)c1O	0.5	1	54*	0.5	50*
COc1ccc(S(=O)(=O)N2CCc3ccccc3C2)cc1OC	2.4*	10	91*	0.1	-142
O=C(NCc1cn(-c2ccccc2)nc1-c1ccccc1)c1cccc([N+](=O)[O-])c1	/	21	/	/	/
CN(C)C/C(Cl)=C(\Cl)c1ccccc1	0.7	5	57*	0.4	27
Cc1cccc(C(=O)Nc2ccccc2C(=O)OCc2c(C)noc2C)c1	0.1	90*	46	0.5	86*
O=C(c1nn2c(C(F)(F)F)cc(-c3cccs3)nc2c1Br)N1CCCc2ccccc21	/	1	/	/	/
CC1=CCC2C(=O)N(c3nc4ccccc4n3C)C(=O)C2C1 (configuration not stated)	1	8	2	1	-2
COc1ccc(CCNC(=O)c2c(-c3ccccc3)noc2C)cc1OC	0.1	20	90*	0.1	86*
CCOc1ccc(NC(=O)c2cnc3scc(C)n3c2=O)cc1	2.8*	/	-13	1.1	-180
CC(=O)Oc1ccc2c(c1)C(=O)c1ccccc1CO2	0.7	8	68*	0.3	32
SMILES	CYP2C9 act	Measles CPE	CYP2C19 inhib	CYP2C19 act	CYP2C9 inh
CN(Cc1ccccc1)C(=O)Cn1c(=O)oc2cc(S(=O)(=O)NCc3ccccc3)ccc21	1	29	7	0.9	4
O=S(=O)(Nc1cnc2ccccc2c1)N1CCCCCC1	0.9	22	57*	0.4	13
Cc1nc2c(C(=O)N3CCCCC3)cnn2c(C)c1Cc1ccccc1F	0.9	12	79*	0.2	10
CC(=O)Oc1ccc(C2OC(=O)c3ccccc3N2C(C)=O)cc1 (configuration not stated)	0.9	3	8	0.9	9
COc1ccc(NS(=O)(=O)c2cc(S(C)(=O)=O)ccc2C)cc1	/	3	/	/	/
CCC(C)C(=O)N1c2ccccc2C(=C2SC(C(=O)OC)=C(C(=O)OC)S2)C(=S)C1(C)C (configuration not stated)	0.3	7	76*	0.2	72*
COc1ccccc1-c1nnn(C/C(N)=N/O)n1	/	6	/	/	/
COc1ccccc1OCC(O)CN1C(=O)NC(C)(C)C1=O (configuration not stated)	0.6	4	50	0.5	36
